Compound activity (PubChem BioAssay)
FLuc inh – Photinus pyralis luciferase inhibition; P08659; purified P. pyralis luciferase, luminescence, biochemical; Potency, µM (series often up to 115 µM), usual class: inhibitors; 2.5% of 76,000 active; also: nearly all actives have a fitted effect of over 65% in size
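Inhibitors were tested against purified firefly luciferase in a biochemical, low-substrate format (both substrates at 10uM) and luminescence measured with a CCD imager.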
3T3 cytotox – NIH 3T3 cell cytotoxicity. NIH 3T3 viability, CellTiter-Glo ATP luminescence, 48-72 h. Potency, µM (series often up to 96.7 µM), without a hit: at the highest dose activity change, negative = cytotoxicity, actives largely listed as inhibitors. 4.3% of 94,000 active; also: nearly all actives have a fitted effect of over 55% in size
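Luminescent ATP readout (CellTiter-Glo, 10 min RT) after 48 or 72 hr compound exposure of NIH 3T3 cells seeded at 400 cells/well in 1536-well format; quantitative HTS.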
hNpr1 antagonist – human Npr1 receptor antagonism; 1.6% of 76,000 active; AID 1347048; Potency, µM (doses to about 46.3 µM), inactives show at the top dose activity change, negative = inhibition, most hits filed as inhibitors; P16066; HEK293 hNpr1 GloSensor cGMP, ANP-stimulated luminescence; calls by dose curve; also: nearly all actives have a fitted effect of over 60% in size
Target sequence (P16066 whole entry, looked up): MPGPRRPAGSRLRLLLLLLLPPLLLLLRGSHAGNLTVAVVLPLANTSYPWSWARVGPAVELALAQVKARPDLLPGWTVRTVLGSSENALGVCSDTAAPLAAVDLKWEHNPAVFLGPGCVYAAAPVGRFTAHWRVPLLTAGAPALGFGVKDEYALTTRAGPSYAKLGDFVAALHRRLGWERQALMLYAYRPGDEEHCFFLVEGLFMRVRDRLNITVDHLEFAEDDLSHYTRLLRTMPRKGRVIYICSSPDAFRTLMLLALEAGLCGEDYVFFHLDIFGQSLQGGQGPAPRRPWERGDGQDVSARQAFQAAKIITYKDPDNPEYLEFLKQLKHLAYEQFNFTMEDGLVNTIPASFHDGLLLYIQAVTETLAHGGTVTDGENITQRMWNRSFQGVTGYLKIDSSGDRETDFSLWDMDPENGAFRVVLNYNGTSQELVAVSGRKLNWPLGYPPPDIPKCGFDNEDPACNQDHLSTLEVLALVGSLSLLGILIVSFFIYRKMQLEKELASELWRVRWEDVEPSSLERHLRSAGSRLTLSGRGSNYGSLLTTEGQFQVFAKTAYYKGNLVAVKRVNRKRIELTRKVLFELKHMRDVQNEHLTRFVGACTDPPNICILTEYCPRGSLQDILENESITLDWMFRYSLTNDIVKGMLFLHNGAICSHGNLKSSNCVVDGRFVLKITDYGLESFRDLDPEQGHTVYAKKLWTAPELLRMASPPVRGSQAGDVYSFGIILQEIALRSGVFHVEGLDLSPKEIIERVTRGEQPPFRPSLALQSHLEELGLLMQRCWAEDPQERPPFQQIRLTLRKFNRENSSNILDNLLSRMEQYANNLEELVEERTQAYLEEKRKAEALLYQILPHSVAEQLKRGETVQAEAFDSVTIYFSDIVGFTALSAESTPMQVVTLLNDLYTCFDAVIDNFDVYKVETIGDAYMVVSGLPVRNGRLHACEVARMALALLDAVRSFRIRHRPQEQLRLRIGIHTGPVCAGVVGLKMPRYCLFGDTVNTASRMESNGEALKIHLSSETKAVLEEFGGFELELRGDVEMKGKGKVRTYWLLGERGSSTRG
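HEK293 cells stably expressing human Npr1 and cGMP GloSensor pGS-40F, loaded 2 h with 2% GloSensor reagent, given compound 30 min at room temperature. Luminescence read before and 20 min after 0.1 nM hNppA.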
HEK cytotox – HEK 293 cell cytotoxicity; HEK 293 viability, ATP luminescence (CellTiter-Glo), 48-72 h; Potency, µM (doses to about 115 µM), for the others: at the highest dose activity change, negative = cytotoxicity, actives largely listed as inhibitors; 6.6% of 94,000 active; AID 1345083; also: nearly all actives have a fitted effect of over 60% in size
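CellTiter-Glo luminescence (cellular ATP) was read after 48 or 72 hr of compound exposure at 37 degree Celsius. Cells were HEK 293 plated at 250 cells/well.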
Numbers without * were called inactive; i = inactive; ? = inconclusive; . = no result given; [ ] = another dose, or the depositor's remark. Only some compounds are listed: those with a hit (about 11% of all), similar ones and a draw of the others. Unless noted, calls follow the shape of the dose curve; as a rule, active = well fitted curve in the direction sought with a large enough effect; inconclusive = small, poorly fitted or top-dose-only effect, or another doubt; inactive = no such curve, though single readings can be large; an effect the other way counts as inactive or inconclusive. % is scaled to controls: 0 for no effect and ±100 for the full control effect; potency is read from the fitted curve at half-maximal effect.

SMILES	FLuc inh	3T3 cytotox	hNpr1 antagonist	HEK cytotox
O=C(NCc1cccc(Br)c1)c1noc(-c2ccc(F)cc2)n1	?	32µM*	-1%	25µM*
CC(C)C[C@@H]1N[C@H](C(=O)NCCOc2ccccc2)Cc2c[nH]c3cccc1c23	i	28µM*	-29%[70.6 µM]	?
CN1CCN(CCNC(=O)c2ccc(-c3ccc(N4CCCCCC4)nc3)cc2)CC1	i	14µM*	-17%	25µM*
O=C(CC(c1ccccc1)c1ccc2c(c1)OCO2)N1CCSCC1 (centres undefined)	i	-25%	?	?
O=C(NC1CCN(Cc2cccc(-c3ccc(F)c(F)c3)c2)CC1)c1ccc(Cl)nc1	.	25µM*	.	?
CC(C)c1ccc(NC(=O)N2CCc3[nH]c4ccc(F)cc4c3C2)cc1	?	?	-3%	?
O=C(c1cc2n(n1)CC(c1ccc(Cl)cc1)OC2)N1CCCCC1 (centres undefined)	i	40µM*	-25%	?
CCOC(=O)CCCOc1cccn2c(=O)c(-c3cc(C)n(-c4ccc(Cl)cc4)n3)c(C)nc12	i	-11%	0%	-21%
COc1ccc(-c2ccc(C(=O)NCc3ccc(C(F)(F)F)cc3)cc2)nn1	.	-17%	.	-1%
COc1ccc(C(=O)Nc2nc3c(s2)C[C@@H]2[C@](C)(CO)[C@H](O)CC[C@@]2(C)[C@@H]3CC(=O)N(C)Cc2ccccc2)cc1	i	?	-15%	?
O=C(Nc1cccc(-c2ccc(N3CCCC3)nn2)c1)Nc1c(F)cccc1F	14µM*	?	-17%	?
Cc1nn2c(c1-c1cccnc1N1CCOCC1)N(CC1CC1)CCC2	i	40µM*	-5%[70.6 µM]	?
O=C(C1CCCN1C(=O)Nc1ccc(Cl)cc1)N1CCC(N2Cc3cccn3C2=O)CC1 (centres undefined)	.	28µM*	.	?
Cc1cc(C)cc(NC(=O)Cn2c(-c3ccccc3)nc(C)c(CCO)c2=O)c1	i	?	-11%	32µM*
COCCNC(=O)C1CCCN1C(=O)c1cccc(-c2cccc(OC)c2)c1 (centres undefined)	.	-22%	.	?
CN(Cc1ccc(-c2ccccc2)cc1)Cc1ccc(N(C)C)cc1	i	-28%	-10%	?
O=C(NC1CCCCC1)N1Cc2[nH]cnc2C[C@H]1c1nc(-c2ccccc2)no1	45µM*	28µM*	-16%[70.6 µM]	?
Cc1oc(-c2cccc(Oc3ccccc3)c2)nc1CN(C)CCCO	i	?	7%	?
O=C(c1cccs1)N1CCC2(CC1)SCC(=O)N2c1ccc(Cl)cc1	i	-26%	-3%	-22%
COc1ccc(CN2Cc3[nH]nc(-c4ccc(N5CCN(C)CC5)cc4)c3CC2=O)cc1	i	79µM*	-3%[70.6 µM]	45µM*
Cc1ccc(CN2CCC3(CC2)COc2ccccc2NC3=O)cc1	i	-10%[138 µM]	0%[70.6 µM]	-18%[172 µM]
CN1c2cc(C(=O)N3CCN(c4cccc(Cl)c4)CC3)ccc2C(=O)N2CCCC21 (centres undefined)	i	-15%	-5%	79µM*
CC(C)C[C@@H]1N[C@H](C(=O)O)Cc2cn(CC3CCC3)c3cccc1c23	i	79µM*	-11%[70.6 µM]	71µM*
COc1cc(CN2C[C@@H](CO)[C@H](C3CCN(C(C)=O)CC3)C2)ccc1F	i	4%	-1%	-13%
O=C(NCc1ccccc1Cl)C1CCN(Cc2ccccc2-c2ccccc2F)CC1	.	45µM*	.	?
SMILES	FLuc inh	3T3 cytotox	hNpr1 antagonist	HEK cytotox
NCCCC(=O)N1Cc2ccccc2CC2(CCCN(CC3CCOCC3)C2)C1 (centres undefined)	.	?	.	-22%
Cc1noc(-c2ccc(OC3CN(C(=O)CN4C(=O)CCC4=O)C3)cc2)n1	.	-21%	.	-4%
CN(CC[C@H]1CN(C(=O)c2ccc(C(F)(F)F)cc2)CC[C@H]1CC(=O)O)c1ccccc1	i	35µM*	3%	0%
COc1cccc(CNC(=O)C2CCN(C(=O)c3ncn4c3COC(c3ccccc3)C4)CC2)c1 (centres undefined)	22µM*	i	1%	8%
COc1cccc(N2C(=O)NC(=NC3CCCCC3)C23CCN(Cc2ccsc2)C3)c1 (centres undefined)	.	-17%	.	-14%
C#CCNC(=O)[C@@H]1Cc2cn(CC=C)c3cccc(c23)[C@H](CC(C)C)N1	i	?	-8%[70.6 µM]	?
CC(C)CNC(=O)c1ccc2nc(-c3ccnc(Cl)c3)oc2c1	.	-13%	.	i
CCOc1cc(C(=O)NC2CCN(c3cc(-c4ccccc4)[nH]n3)CC2)cc(OCC)c1OCC	i	?	-1%	45µM*
COCC(=O)N1CCC2(CC1)OC(=O)N(CCOc1ccccc1)C2(C)c1cccnc1 (centres undefined)	i	50µM*	3%[70.6 µM]	-9%[172 µM]
COc1ccc(C(=O)Nc2ccc(-c3nnc4n3CCCC4)cc2)cc1	i	-26%	-8%	5%
O=C(Cc1ccc(Cl)cc1)NCCNC(=O)c1cccc(-c2ccc(C(F)(F)F)cc2)c1	.	35µM*	.	?
COc1ccc(CNc2cc3c(cn2)CN(Cc2ccccc2)CCN3)cc1OC	i	40µM*	0%[70.6 µM]	63µM*
COc1ccc2c(c1)C=C(CN1CCC(CO)(Cc3ccccc3Cl)CC1)CO2	i	?	?	18µM*
O=C(Cc1cccnc1)N1CCC(N2CC(OCC3CC3)C23CCCCC3)CC1 (centres undefined)	i	-21%	2%	-7%
CCOC(=O)CN1C(=O)CCN(C(=O)NC2CCCC2)CC(OC)c2ccccc21 (centres undefined)	.	?	.	-18%[57.5 µM]
COc1ccc(F)cc1-c1ccc(CN2CCC(NC(=O)NC3CCCC3)C2)cc1 (centres undefined)	.	13µM*	.	20µM*
Cc1cccc(NC(=O)Cn2c(=O)n(-c3ccccc3)c(=O)c3c2cc(C)n3C)c1	i	i	6%	0%
CC(C)CCN1CCOc2cc(C(=O)Nc3ccccc3)ccc2C1	i	11µM*	-21%[70.6 µM]	?
COc1ccc(NC(=O)Cn2c(-c3ccccc3)nc(C)c(CCO)c2=O)cc1OC	i	?	-4%	?
C#CCNC(=O)C[C@@H]1c2nc(NC(=O)c3ccc(C(C)(C)C)cc3)sc2C[C@@H]2[C@](C)(CO)[C@H](O)CC[C@]21C	35µM*	32µM*	-9%	?
COc1ncc(-c2nc(-c3c(C)noc3C)cc3c2cc(C)n3CCN(C)C)cn1	i	?	-3%[70.6 µM]	?
O=C(NCCc1ccccc1F)C1CCc2nnc(C3CCN([S+](=O)([O-])c4ccccc4Cl)CC3)n21 (centres undefined)	.	-15%	.	1%
Cc1cc(-c2cc3c(cn2)CN(CC2CCOCC2)CCN3)ccn1	?	?	0%[70.6 µM]	?
CC(C)CCN1CCCC2(C1)C(=NC1CCCC1)NC(=O)N2c1cc(F)cc(F)c1 (centres undefined)	.	32µM*	.	?
O=C(NC1CCCCC1)c1nc2sccn2c1-c1ccccc1	.	?	.	63µM*
SMILES	FLuc inh	3T3 cytotox	hNpr1 antagonist	HEK cytotox
COc1ccccc1NC(=O)Cn1c(=O)n(-c2ccccc2)c(=O)c2c1cc(C)n2C	i	i	0%	-9%
CNCC(=O)NC1CCCN(c2ccc(C(F)(F)F)cn2)C1 (centres undefined)	i	-12%	0%	i
COc1ccc(C(=O)Nc2nc3c(s2)C[C@@H]2[C@](C)(CO)[C@H](O)CC[C@@]2(C)[C@@H]3CC(=O)N2CCC(C)CC2)cc1	i	18µM*	-14%	?
COc1ccc(CN2C(=O)[C@@H]3C[C@@H](CN3C(C)C)Oc3ccccc32)cc1	i	i	-2%[70.6 µM]	i
O=C(CC1CCCC1)N1CCCC(Cc2nncn2Cc2ccccc2)C1 (centres undefined)	.	-3%	.	-4%
CCOC(=O)CCNC(=O)N1CCOc2ccc(CN3CCc4ccccc4C3)cc2C1	i	-7%	3%	-10%
COc1ccc(-c2cc(C[C@H]3CNCC[C@H]3CC(=O)Nc3ccccc3)no2)cc1	i	40µM*	-21%[70.6 µM]	45µM*
COc1ccc2nc3n(c2c1)[C@@H](CNCc1ccccc1)COC3	i	?	?	?
